In PubChem BioAssay (NCI):
Compounds without any hit were thinned out: in the full panel of roughly 83,000, 20% have a hit.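 The test compound was applied at a single concentration to cells in 96-well plates for 48 hours, and percent growth was recorded.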 A number with no mark means an inactive call. Active and inactive are the calls of the source. How the source made its calls: active means growth percent below 10; inactive means the rest.

Assays:
Experiment in all cases: NCI-60 one-dose screen, 48 h (100 = growth as untreated, 0 = no growth, -100 = all killed)
Conditions in all cases: 10 µM unless noted
RPMI-8226 leukemia = tested on: RPMI-8226 leukemia
OVCAR-8 ovarian = tested on: OVCAR-8 ovarian
OVCAR-5 ovarian = tested on: OVCAR-5 ovarian
OVCAR-4 ovarian = tested on: OVCAR-4 ovarian
SK-OV-3 ovarian = tested on: SK-OV-3 ovarian
IGROV1 ovarian = tested on: IGROV1 ovarian
OVCAR-3 ovarian = tested on: OVCAR-3 ovarian
HS 578T breast = tested on: HS 578T breast
NCI/ADR-RES ovarian = tested on: NCI/ADR-RES ovarian

O=C(NCc1cccnc1)c1cc(-c2csc3c(=O)cc(N4CCOCC4)oc23)cc2c1OCCO2
growth (RPMI-8226 leukemia): 9.21% (active)
growth (OVCAR-8 ovarian): 38%
growth (OVCAR-5 ovarian): 31.3%
growth (OVCAR-4 ovarian): 50.3%
growth (SK-OV-3 ovarian): 8.37% (active)
growth (IGROV1 ovarian): 7.23% (active)
growth (OVCAR-3 ovarian): 34.7%
growth (HS 578T breast): 8.92% (active)
growth (NCI/ADR-RES ovarian): 89.3%

N#Cc1c(NC(=O)c2cccc(C(F)(F)F)c2)sc2c1CCC(=O)C2
growth (RPMI-8226 leukemia): -9.7% (active)
growth (OVCAR-8 ovarian): 10.4%
growth (OVCAR-5 ovarian): 12.9%
growth (OVCAR-4 ovarian): -80.7% (active)
growth (SK-OV-3 ovarian): 3.53% (active)
growth (IGROV1 ovarian): -50.7% (active)
growth (OVCAR-3 ovarian): -46.8% (active)
growth (HS 578T breast): 1.32% (active)
growth (NCI/ADR-RES ovarian): 7.01% (active)

Cc1cc(N(CCCNc2ccnc3cc(Cl)ccc23)Cc2ccccn2)nc(N2CCCC2)n1
growth (RPMI-8226 leukemia): 48.9%
growth (OVCAR-8 ovarian): 73.4%
growth (OVCAR-5 ovarian): 87.6%
growth (OVCAR-4 ovarian): 63.1%
growth (SK-OV-3 ovarian): 102%
growth (IGROV1 ovarian): 87.5%
growth (OVCAR-3 ovarian): 88%
growth (HS 578T breast): 88.9%
growth (NCI/ADR-RES ovarian): 76.7%

O=C1C=CC(=Nc2cc(Br)c(O)c(Br)c2)C=C1
growth (RPMI-8226 leukemia): -18.9% (active)
growth (OVCAR-8 ovarian): 66.7%
growth (OVCAR-5 ovarian): 94.7%
growth (OVCAR-4 ovarian): 50.1%
growth (SK-OV-3 ovarian): 117%
growth (IGROV1 ovarian): 72.1%
growth (OVCAR-3 ovarian): 32%
growth (HS 578T breast): 83.8%
growth (NCI/ADR-RES ovarian): 63.9%

C=C1C(=O)O[C@H]2[C@H]1CC/C(Cn1cc(CNCCc3c[nH]c4ccc(Cl)cc34)nn1)=C\CC[C@@]1(C)O[C@@H]21
growth (RPMI-8226 leukemia): 9.44% (active)
growth (OVCAR-8 ovarian): 59.6%
growth (OVCAR-5 ovarian): 83.5%
growth (OVCAR-4 ovarian): 41.7%
growth (SK-OV-3 ovarian): 72.6%
growth (IGROV1 ovarian): 2.11% (active)
growth (OVCAR-3 ovarian): 11.9%
growth (HS 578T breast): 83.4%
growth (NCI/ADR-RES ovarian): 102%

CCOc1cc(N)ccc1C(=O)NCCCN(CC)CC
growth (RPMI-8226 leukemia): 95.9%
growth (OVCAR-8 ovarian): 118%
growth (OVCAR-5 ovarian): 93.9%
growth (OVCAR-4 ovarian): 109%
growth (SK-OV-3 ovarian): 110%
growth (IGROV1 ovarian): 96.5%
growth (OVCAR-3 ovarian): 105%
growth (HS 578T breast): 99.1%
growth (NCI/ADR-RES ovarian): 94.2%

CCO/C=N/C1=C(C#N)C(c2ccc(OC)cc2)c2c(c3ccccc3n(C)c2=O)O1 (stereo not drawn)
growth (RPMI-8226 leukemia): 102%
growth (OVCAR-8 ovarian): 104%
growth (OVCAR-5 ovarian): 100%
growth (OVCAR-4 ovarian): 98.8%
growth (SK-OV-3 ovarian): 99.9%
growth (IGROV1 ovarian): 101%
growth (OVCAR-3 ovarian): 114%
growth (HS 578T breast): 107%
growth (NCI/ADR-RES ovarian): 108%

C/C(=N\NC(=O)Cn1c(-c2ccc(S(C)(=O)=O)cc2)nc2cc(Cl)ccc21)c1ccc(Cl)cc1
growth (RPMI-8226 leukemia): 76.4%
growth (OVCAR-8 ovarian): 79.5%
growth (OVCAR-5 ovarian): 91.2%
growth (OVCAR-4 ovarian): 65.9%
growth (SK-OV-3 ovarian): 81.3%
growth (IGROV1 ovarian): 70.6%
growth (OVCAR-3 ovarian): 79.7%
growth (HS 578T breast): 80.7%
growth (NCI/ADR-RES ovarian): 86.7%

O=[N+]([O-])c1cccc(/C=C/c2ccccn2)c1
growth (RPMI-8226 leukemia): 51.7%
growth (OVCAR-8 ovarian): 86.2%
growth (OVCAR-5 ovarian): 96.2%
growth (OVCAR-4 ovarian): 70.5%
growth (SK-OV-3 ovarian): 94%
growth (IGROV1 ovarian): 86.7%
growth (OVCAR-3 ovarian): 59.4%
growth (NCI/ADR-RES ovarian): 81.2%

COC(=O)c1ccc(CSc2nnc(-c3ccncc3)o2)cc1
growth (RPMI-8226 leukemia): 102%
growth (OVCAR-8 ovarian): 101%
growth (OVCAR-5 ovarian): 104%
growth (OVCAR-4 ovarian): 99.5%
growth (SK-OV-3 ovarian): 102%
growth (IGROV1 ovarian): 98.9%
growth (OVCAR-3 ovarian): 112%
growth (HS 578T breast): 107%
growth (NCI/ADR-RES ovarian): 104%

CN(C)CCN1C(=O)c2cccc3c(-c4ccc(-c5nc6c7ccccc7c7ccccc7c6[nH]5)cc4)ccc(c23)C1=O
growth (RPMI-8226 leukemia): 54.9%
growth (OVCAR-8 ovarian): 52%
growth (OVCAR-5 ovarian): 123%
growth (OVCAR-4 ovarian): -2.99% (active)
growth (SK-OV-3 ovarian): 109%
growth (IGROV1 ovarian): 96.3%
growth (OVCAR-3 ovarian): 117%
growth (HS 578T breast): 117%
growth (NCI/ADR-RES ovarian): 88.1%

O=S(=O)(Nc1ccsc1-c1nc(-c2ccccc2)no1)c1cc(Cl)cc(Cl)c1
growth (RPMI-8226 leukemia): 82.6%
growth (OVCAR-8 ovarian): 92.4%
growth (OVCAR-5 ovarian): 86.5%
growth (OVCAR-4 ovarian): 93.8%
growth (SK-OV-3 ovarian): 83.3%
growth (IGROV1 ovarian): 100%
growth (OVCAR-3 ovarian): 96.7%
growth (HS 578T breast): 94.1%
growth (NCI/ADR-RES ovarian): 94%

CCOC(=O)c1c(C)[nH]c(C(=O)CCC(=O)OC)c1C
growth (RPMI-8226 leukemia): 95.8%
growth (OVCAR-8 ovarian): 103%
growth (OVCAR-5 ovarian): 100%
growth (OVCAR-4 ovarian): 107%
growth (SK-OV-3 ovarian): 101%
growth (IGROV1 ovarian): 104%
growth (OVCAR-3 ovarian): 105%
growth (HS 578T breast): 124%
growth (NCI/ADR-RES ovarian): 97.9%

COc1cc(-c2ncn(/C=C\c3nnco3)n2)cc(C(F)(F)F)c1
growth (RPMI-8226 leukemia): 76.4%
growth (OVCAR-8 ovarian): 19.8%
growth (OVCAR-5 ovarian): 37.9%
growth (OVCAR-4 ovarian): 15.4%
growth (SK-OV-3 ovarian): 38.9%
growth (IGROV1 ovarian): 22.3%
growth (OVCAR-3 ovarian): -20.8% (active)
growth (HS 578T breast): 19.3%
growth (NCI/ADR-RES ovarian): 27.1%

COc1ccc(OC)c(Nc2nc3nonc3nc2Nc2cc(OC)ccc2OC)c1
growth (RPMI-8226 leukemia): 36.1%
growth (OVCAR-8 ovarian): 47.8%
growth (OVCAR-5 ovarian): 92.3%
growth (OVCAR-4 ovarian): -27.6% (active)
growth (SK-OV-3 ovarian): 46.1%
growth (IGROV1 ovarian): 95.3%
growth (OVCAR-3 ovarian): 26%
growth (HS 578T breast): 44.6%
growth (NCI/ADR-RES ovarian): 44.8%

Clc1cnc(Nc2ccc(OCCN3CCCC3)cc2)nc1NCc1ccco1
growth (RPMI-8226 leukemia): 6.95% (active)
growth (OVCAR-8 ovarian): 20.2%
growth (OVCAR-5 ovarian): 8.69% (active)
growth (OVCAR-4 ovarian): 51.6%
growth (SK-OV-3 ovarian): 57.8%
growth (IGROV1 ovarian): 15.7%
growth (OVCAR-3 ovarian): 28.8%
growth (HS 578T breast): 31.4%
growth (NCI/ADR-RES ovarian): 18.5%

COc1ccc(-n2ncn(CCCCCCn3cnn(-c4ccc(OC)cc4)c3=O)c2=O)cc1
growth (RPMI-8226 leukemia): 78.3%
growth (OVCAR-8 ovarian): 95.2%
growth (OVCAR-5 ovarian): 101%
growth (OVCAR-4 ovarian): 84.5%
growth (SK-OV-3 ovarian): 99.5%
growth (IGROV1 ovarian): 90.6%
growth (OVCAR-3 ovarian): 98.4%
growth (HS 578T breast): 93.9%
growth (NCI/ADR-RES ovarian): 89%

N#Cc1cccc(-c2nc3ccccn3c2NCCN2CCOCC2)c1
growth (RPMI-8226 leukemia): 90.4%
growth (OVCAR-8 ovarian): 90.7%
growth (OVCAR-5 ovarian): 94.4%
growth (OVCAR-4 ovarian): 30%
growth (SK-OV-3 ovarian): 86.3%
growth (IGROV1 ovarian): 97.8%
growth (OVCAR-3 ovarian): 96.9%
growth (HS 578T breast): 96.2%
growth (NCI/ADR-RES ovarian): 98.2%

C[C@@H]1CC[C@@H]2[C@@H]1[C@H](OC(=O)c1ccc3ccccc3c1)[C@]1(C3CCCCC3)C[C@@H](OC(=O)CO)[C@@]2(C)O1
growth (RPMI-8226 leukemia): 31.4%
growth (OVCAR-8 ovarian): 18.5%
growth (OVCAR-5 ovarian): 89.4%
growth (OVCAR-4 ovarian): 55.5%
growth (SK-OV-3 ovarian): 75.4%
growth (IGROV1 ovarian): 71.1%
growth (OVCAR-3 ovarian): 73.6%
growth (HS 578T breast): -32.1% (active)
growth (NCI/ADR-RES ovarian): 14.6%

Cc1ccc(NSc2ccccc2[N+](=O)[O-])cc1
growth (RPMI-8226 leukemia): 19.9%
growth (OVCAR-8 ovarian): 33.1%
growth (OVCAR-5 ovarian): 49.7%
growth (OVCAR-4 ovarian): 73.2%
growth (SK-OV-3 ovarian): 28.3%
growth (IGROV1 ovarian): 38%
growth (OVCAR-3 ovarian): 7.41% (active)
growth (HS 578T breast): 32.2%
growth (NCI/ADR-RES ovarian): 14%

Cn1c(NCCc2ccc(O)c(O)c2)nc2c1c(=O)n(Cc1ccc(Cl)cc1)c(=O)n2C
growth (RPMI-8226 leukemia): 37.9%
growth (OVCAR-8 ovarian): 87.6%
growth (OVCAR-5 ovarian): 94.9%
growth (OVCAR-4 ovarian): 59.8%
growth (SK-OV-3 ovarian): 82.3%
growth (IGROV1 ovarian): 61.9%
growth (OVCAR-3 ovarian): 62.6%
growth (HS 578T breast): 77%
growth (NCI/ADR-RES ovarian): 88.5%

CN=C1C=CC(=C(c2ccc(N(C)C)cc2)c2ccc(N(C)C)cc2)C=C1
growth (RPMI-8226 leukemia): 0.425% (active)
growth (OVCAR-8 ovarian): -38.5% (active)
growth (OVCAR-5 ovarian): 17.4%
growth (OVCAR-4 ovarian): 7.52% (active)
growth (SK-OV-3 ovarian): -15.6% (active)
growth (IGROV1 ovarian): -12.7% (active)
growth (OVCAR-3 ovarian): -42.2% (active)
growth (HS 578T breast): 32.6%
growth (NCI/ADR-RES ovarian): 10.9%

CCCCNC(=O)NS(=O)(=O)c1ccc(N2N=C(c3ccc(C)cc3C)CC2c2ccc(N(C)C)cc2)cc1 (stereo not drawn)
growth (RPMI-8226 leukemia): 34.2%
growth (OVCAR-8 ovarian): 57.7%
growth (OVCAR-5 ovarian): 84.6%
growth (OVCAR-4 ovarian): 64%
growth (SK-OV-3 ovarian): 97.7%
growth (IGROV1 ovarian): 89.9%
growth (OVCAR-3 ovarian): 51.2%
growth (HS 578T breast): 88.1%
growth (NCI/ADR-RES ovarian): 46.8%

C=C1C(=O)O[C@H]2[C@H]1CC/C(COC(=O)/C=C/C(=O)NCc1ccc(Cn3c(=O)sn(-c4ccccc4)c3=O)cc1)=C\CC[C@@]1(C)O[C@@H]21
growth (RPMI-8226 leukemia): -32.6% (active)
growth (OVCAR-8 ovarian): -0.571% (active)
growth (OVCAR-5 ovarian): 35.4%
growth (OVCAR-4 ovarian): 25.7%
growth (SK-OV-3 ovarian): 75.8%
growth (IGROV1 ovarian): -25.5% (active)
growth (OVCAR-3 ovarian): -77.5% (active)
growth (HS 578T breast): 77.8%
growth (NCI/ADR-RES ovarian): 94.1%

Cc1nn(Cc2ccccc2)cc1C(=O)Nc1sc2c(c1C(N)=O)CCC(=O)C2
growth (RPMI-8226 leukemia): -6.08% (active)
growth (OVCAR-8 ovarian): 20.3%
growth (OVCAR-5 ovarian): 73.8%
growth (OVCAR-4 ovarian): -7.95% (active)
growth (SK-OV-3 ovarian): 116%
growth (IGROV1 ovarian): 33.5%
growth (OVCAR-3 ovarian): 9.48% (active)
growth (HS 578T breast): 28.8%
growth (NCI/ADR-RES ovarian): 72%

C=C(C)[C@@H]1CC[C@]2(CO)CC[C@]3(C)[C@H](CC[C@@H]4[C@@]5(C)C=C(C#N)C(=O)C(C)(C)[C@@H]5CC[C@]43C)[C@@H]12
growth (RPMI-8226 leukemia): -20.9% (active)
growth (OVCAR-8 ovarian): 22.2%
growth (OVCAR-5 ovarian): 36.3%
growth (OVCAR-4 ovarian): 26.9%
growth (SK-OV-3 ovarian): 37.9%
growth (IGROV1 ovarian): 24.1%
growth (OVCAR-3 ovarian): -49.2% (active)
growth (HS 578T breast): 29.3%
growth (NCI/ADR-RES ovarian): 13.1%
